Laboratory results as given in PubChem BioAssay (NCATS).
Records with an inconclusive call do not appear. Active and inactive are the calls of the source. Calls come from the whole dose curve; as a rule, active = well fitted curve in the direction sought with a large enough effect; inconclusive = small, poorly fitted or top-dose-only effect, or another doubt; inactive = no such curve, though single readings can be large; an effect the other way counts as inactive or inconclusive.

What was measured:
[1] = qHTS of pediatric cancer cell lines to identify multiple opportunities for drug repurposing: Confirmatory screen for U-2 OS cells (AID 1347122); note: nearly all actives have a fitted effect of over 65% in size; note: potency is the fitted concentration of half-maximal effect
In short: (§1)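 Cells (500-1,000/well) in growth media were settled 5 h at 37 degrees C, then given compounds for 48 h. Viability was read as CellTiter-Glo luminescence. Primary runs used MIPE at 11 points (0.78 nM-46 µM) and NPC at 8 points (0.59 nM-46 µM); follow-ups used 11 points.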

[2] = qHTS of pediatric cancer cell lines to identify multiple opportunities for drug repurposing: Confirmatory screen for Rh41 cells (AID 1347123);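 note: 48 h compound exposure; nearly all actives have a fitted effect of over 60% in size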; note: potency is the fitted concentration of half-maximal effect
In short: as §1

[3] = qHTS of pediatric cancer cell lines to identify multiple opportunities for drug repurposing: Confirmatory screen for RD cells (AID 1347124);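 note: cells exposed to compound for 48 h before viability readout; nearly all actives have a fitted effect of over 65% in size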; note: potency is the fitted concentration of half-maximal effect
In short: as §1

[4] = qHTS of pediatric cancer cell lines to identify multiple opportunities for drug repurposing: Confirmatory screen for Rh18 cells (AID 1347125); note: nearly all actives have a fitted effect of over 55% in size; note: potency is the fitted concentration of half-maximal effect
In short: as §1

[5] = qHTS of pediatric cancer cell lines to identify multiple opportunities for drug repurposing: Confirmatory screen for Rh30 cells (AID 1347126); note: nearly all actives have a fitted effect of over 55% in size; note: potency is the fitted concentration of half-maximal effect
In short: as §1

[6] = qHTS of pediatric cancer cell lines to identify multiple opportunities for drug repurposing: Confirmatory screen for OHS-50 cells (AID 1347128);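 note: compound exposure lasted 48 h at 37 degrees C; nearly all actives have a fitted effect of over 55% in size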; note: potency is the fitted concentration of half-maximal effect
In short: as §1

[7] = qHTS of pediatric cancer cell lines to identify multiple opportunities for drug repurposing: Confirmatory screen for SK-N-SH cells (AID 1347129);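 note: cells exposed to compound for 48 h before viability read; nearly all actives have a fitted effect of over 60% in size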; note: potency is the fitted concentration of half-maximal effect
In short: as §1

[8] = qHTS of pediatric cancer cell lines to identify multiple opportunities for drug repurposing: Confirmatory screen for Saos-2 cells (AID 1347127); note: nearly all actives have a fitted effect of over 60% in size; note: potency is the fitted concentration of half-maximal effect
In short: as §1

Furin (Homo sapiens) = Furin (Homo sapiens) (UniProt P09958); experiment: Furin counterscreen qHTS for Zika virus inhibitors (AID 1347149);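 note: purified recombinant full-length human furin enzyme at 5 nM; fluorescence gain from furin cutting a BOC-RVRR-AMC peptide substrate over 15 min; top concentration of the series differs between compounds; nearly all actives have a fitted effect of over 70% in size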
Furin (Homo sapiens), sequence (P09958 whole entry, looked up): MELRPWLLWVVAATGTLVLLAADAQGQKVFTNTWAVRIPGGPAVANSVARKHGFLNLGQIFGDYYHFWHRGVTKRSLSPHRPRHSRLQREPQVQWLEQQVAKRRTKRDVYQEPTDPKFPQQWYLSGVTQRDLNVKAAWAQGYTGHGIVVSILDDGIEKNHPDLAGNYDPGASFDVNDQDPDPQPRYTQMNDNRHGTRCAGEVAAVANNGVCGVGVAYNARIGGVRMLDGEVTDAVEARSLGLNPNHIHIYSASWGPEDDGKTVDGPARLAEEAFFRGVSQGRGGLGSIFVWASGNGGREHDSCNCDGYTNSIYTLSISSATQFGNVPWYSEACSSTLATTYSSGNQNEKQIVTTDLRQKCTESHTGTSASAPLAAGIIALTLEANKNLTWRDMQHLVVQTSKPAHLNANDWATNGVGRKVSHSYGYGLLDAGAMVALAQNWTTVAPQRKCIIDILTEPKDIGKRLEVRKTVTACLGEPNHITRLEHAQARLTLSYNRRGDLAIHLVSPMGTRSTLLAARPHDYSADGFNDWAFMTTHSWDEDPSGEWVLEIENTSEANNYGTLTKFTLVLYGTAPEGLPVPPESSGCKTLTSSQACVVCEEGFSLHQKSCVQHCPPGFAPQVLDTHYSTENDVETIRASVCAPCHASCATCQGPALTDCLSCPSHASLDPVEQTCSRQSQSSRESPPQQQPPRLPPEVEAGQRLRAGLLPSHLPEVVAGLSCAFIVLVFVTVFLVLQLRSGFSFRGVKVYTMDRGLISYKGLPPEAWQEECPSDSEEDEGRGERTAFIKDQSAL
In short: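 Counterscreen measures cleavage of 2 microM BOC-RVRR-AMC, below its ~15 microM Km, by 5 nM full-length human furin at pH 7.0 after a 15-min compound preincubation. Inhibition derives from the 15-min fluorescence increase at 37C.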

Measured: Potency

CN[C@H]1[C@@H](O)[C@@H]2O[C@@H]3O[C@H](C)CC(=O)[C@]3(O)O[C@@H]2[C@@H](NC)[C@H]1O
not listed: [8] | Furin (Homo sapiens)
inactive: all other assays above

FC(F)c1nc2ccccc2n1-c1nc(N2CCOCC2)nc(N2CCOCC2)n1
active: [1] 4650 nM | [2] 2930 nM | [3] 8270 nM | [4] 1850 nM | [5] 1650 nM | [8] 827 nM | [6] 1650 nM | [7] 2350 nM

C=CC(=O)N1CCc2ccc(-n3c(=O)ccc4cnc5ccc(-c6cnn(C)c6)cc5c43)cc21
inactive: [4]
active: [1] 5220 nM | [2] 8270 nM | [3] 10400 nM | [5] 5220 nM | [8] 5220 nM | [6] 7370 nM | [7] 5900 nM

CC(C=CC(=O)NO)=C[C@@H](C)C(=O)c1ccc(N(C)C)cc1
active: [1] 657 nM | [2] 1470 nM | [3] 1310 nM | [4] 928 nM | [8] 1850 nM | [6] 1470 nM | [7] 2960 nM
inactive: [5]

CNC(=O)Nc1ccc(-c2nc(N3CC4CCC(C3)O4)c3cnn(C4CCC5(CC4)OCCO5)c3n2)cc1
active: [1] 522 nM | [2] 131 nM | [3] 522 nM | [4] 233 nM | [5] 329 nM | [8] 1310 nM | [6] 3290 nM | [7] 1320 nM

Cc1ccc([N+](=O)[O-])cc1S(=O)(=O)N(C)N=Cc1cnc2ccc(Br)cn12
active: [1] 7370 nM | [2] 329 nM | [3] 4650 nM | [4] 1310 nM | [5] 4650 nM | [8] 2330 nM | [6] 465 nM | [7] 235 nM

CC(=O)[C@]1(O)Cc2c(O)c3c(c(O)c2[C@@H](O[C@H]2C[C@H](N)[C@@H](O)[C@H](C)O2)C1)C(=O)c1ccccc1C3=O
inactive: [5] | [8]
active: [1] 1310 nM | [2] 329 nM | [3] 737 nM | [4] 6570 nM | [6] 1310 nM | [7] 209 nM

Cc1cc(Nc2ncc3c(n2)N(C)C(=O)N(c2cc(NC(=O)c4cccc(C(F)(F)F)c4)ccc2C)C3)n(C)n1
inactive: [5]
active: [1] 369 nM | [2] 208 nM | [3] 657 nM | [4] 737 nM | [8] 585 nM | [7] 332 nM

O=C(C=CC=Cc1ccc2c(c1)OCO2)N1CCCCC1
not listed: [5] | Furin (Homo sapiens)
inactive: all other assays above

Cc1nc(NC(=O)N2CCC[C@@H]2C(N)=O)sc1-c1ccnc(C(C)(C)C(F)(F)F)c1
active: [1] 14700 nM | [2] 2610 nM | [4] 2930 nM | [5] 5220 nM | [8] 5850 nM | [7] 11800 nM

O=C(O)c1ccc(Nc2ncc3c(n2)-c2ccc(Cl)cc2C(c2c(F)cccc2F)=NC3)cc1
inactive: [5] | [6]
active: [1] 4140 nM | [2] 2330 nM

Cc1cnc(Nc2ccc(CN3CCOCC3)cc2)nc1Nc1cccc(S(=O)(=O)NC(C)(C)C)c1
inactive: [5]
active: [1] 4650 nM | [2] 5220 nM | [4] 9270 nM | [8] 9270 nM | [6] 5220 nM | [7] 5260 nM

COC(=O)C1C2CC3c4[nH]c5cc(OC)ccc5c4CCN3CC2CC(OC(=O)c2cc(OC)c(OC)c(OC)c2)C1OC (configuration not stated)
active: [1] 20800 nM | [2] 11700 nM | [4] 16500 nM | [8] 5850 nM

COc1cccc2c1C(=O)c1c(O)c3c(c(O)c1C2=O)C[C@@](O)(C(C)=O)C[C@H]3O[C@H]1C[C@H](N)[C@H](O)[C@H](C)O1
inactive: [5]
active: [1] 7370 nM | [2] 585 nM | [3] 2610 nM | [4] 2610 nM | [6] 2080 nM | [7] 662 nM

O=C1NCCc2[nH]c(-c3ccncc3)cc21
active: [1] 2930 nM | [2] 2330 nM | [8] 3690 nM | [6] 2930 nM | [7] 2090 nM

COc1cc([C@@H]2c3cc4c(cc3[C@@H](O[C@@H]3O[C@@H]5CO[C@@H](c6cccs6)O[C@@H]5[C@H](O)[C@@H]3O)[C@H]3COC(=O)[C@H]23)OCO4)cc(OC)c1O
inactive: [8]
active: [1] 2330 nM | [2] 585 nM | [4] 1310 nM | [5] 1310 nM | [7] 3320 nM

CC[C@@]1([C@@H]2O[C@@H]([C@H]3O[C@@](O)(CO)[C@H](C)C[C@H]3C)C[C@H]2C)CC[C@H]([C@]2(C)CC[C@]3(C[C@H](O)[C@@H](C)[C@@H]([C@@H](C)[C@@H](OC)[C@H](C)C(=O)O)O3)O2)O1
active: [1] 2570 nM | [2] 910 nM | [3] 2290 nM | [8] 723 nM | [6] 456 nM | [7] 645 nM

C[N+](C)([O-])CCNc1ccc(NCC[N+](C)(C)[O-])c2c1C(=O)c1c(O)ccc(O)c1C2=O
active: [2] 18500 nM
inactive: [1] | [4] | [5] | [7]

CC[C@]12C=CCN3CC[C@@]4(c5cc([C@@]6(C(=O)OC)C[C@H]7C[C@@H](C(C)(F)F)CN(Cc8c6[nH]c6ccccc86)C7)c(OC)cc5N(C)[C@H]4[C@@](O)(C(=O)OC)[C@H]1OC(C)=O)[C@@H]32
active: [2] 3690 nM
not listed: [5] | Furin (Homo sapiens)
inactive: all other assays above

COc1cc(OC)c(C=CS(=O)(=O)Cc2ccc(OC)c(NCC(=O)O)c2)c(OC)c1
active: [1] 293 nM | [2] 293 nM | [8] 329 nM
inactive: [4] | [5]

O=C(C=Cc1ccc(CN(CCO)CCc2c[nH]c3ccccc23)cc1)NO
active: [1] 165 nM | [2] 58.5 nM | [4] 233 nM | [5] 414 nM | [7] 118 nM

COc1ccc(S(=O)(=O)Nc2cccnc2Nc2ccc(O)cc2)cc1
inactive: [4] | [5]
active: [1] 827 nM | [3] 928 nM | [8] 522 nM

CCc1cnn2c(NCc3ccc[n+]([O-])c3)cc(N3CCCC[C@@H]3CCO)nc12
inactive: [1] | [2] | [3] | [8] | [7]

CCc1cc(C(C)=NOCc2ccc(C3CCCCC3)c(C(F)(F)F)c2)ccc1CN1CC(C(=O)O)C1
inactive: [1] | [3] | [4] | [5]
active: [8] 14700 nM | [6] 23300 nM

CC(C=CC1=C(C)CCCC1(C)C)=CC=CC(C)=CC(=O)Nc1ccc(O)cc1
active: [1] 12000 nM | [2] 5370 nM | [4] 42700 nM | [8] 38000 nM | [6] 42700 nM | [7] 38200 nM

COc1cc([C@@H]2c3cc4c(cc3[C@H](O)[C@H]3COC(=O)[C@@H]23)OCO4)cc(OC)c1OC
inactive: [4] | [5]
active: [1] 1850 nM | [3] 928 nM | [8] 522 nM

C[C@H]1[C@@H](OC(=O)CCC(=O)O)O[C@@H]2O[C@@]3(C)CC[C@@H]4[C@H](C)CC[C@@H]1[C@@]24OO3
active: [1] 13100 nM | [2] 5850 nM | [3] 1040 nM | [8] 1310 nM | [6] 3290 nM

C=CC(=O)Nc1cccc(Nc2nc(NC3CCC(N(C)C)CC3)nc3c2ncn3C(C)C)c1 (configuration not stated)
active: [1] 5220 nM | [2] 414 nM | [3] 737 nM | [4] 657 nM | [8] 1650 nM | [6] 2080 nM | [7] 2960 nM

CCN(CC)Cc1ccc2cc(COC(=O)Nc3ccc(C(=O)NO)cc3)ccc2c1
inactive: [1] | [2] | [5] | [8] | [7]

COc1ccc(Nc2cc(-c3cnc(N)nc3)nc(N3CCOCC3)n2)cn1
active: [1] 9270 nM | [2] 4140 nM | [3] 2610 nM | [4] 11700 nM | [8] 3290 nM | [6] 6570 nM | [7] 5900 nM

CNC(=O)c1cccc(-c2ccc3c(N4CCOC[C@H]4C)nc(N4CCOC[C@H]4C)nc3n2)c1
inactive: Furin (Homo sapiens)
active: [1] 261 nM | [2] 585 nM | [6] 6570 nM | [7] 2640 nM

Cc1ncc(-c2ccnc(Nc3ccc(S(C)(=O)=O)cc3)n2)n1C(C)C
active: [1] 3290 nM | [2] 2930 nM | [3] 5220 nM | [8] 3690 nM | [6] 3290 nM | [7] 4180 nM

Cc1[nH]c(C=C2C(=O)Nc3ccccc32)c(C)c1CCC(=O)O
not listed: [5] | Furin (Homo sapiens)
inactive: all other assays above

CCCCC(=O)O[C@]1(C(=O)CO)[C@@H](C)C[C@H]2[C@@H]3CCC4=CC(=O)C=C[C@]4(C)[C@@]3(F)[C@@H](O)C[C@@]21C
not listed: [5] | Furin (Homo sapiens)
inactive: all other assays above

CCC(C=C[C@@H]1OC(=O)C=C[C@H]1C)=C[C@H](C)CC=CC(C)=C[C@@H](C)C(=O)[C@@H](C)[C@H](O)[C@@H](C)CC(C)=CC(=O)O
active: [1] 9.1 nM | [2] 12.8 nM | [3] 12.8 nM | [4] 9.1 nM | [6] 16.1 nM

COc1cc2ncnc(Nc3cccc(Br)c3)c2cc1OC
active: [2] 11700 nM | [5] 9270 nM | [6] 10400 nM | [7] 20900 nM
inactive: [1] | [8]

O=C(O)C[C@H](O)C[C@H](O)C=Cc1c(C2CC2)nc2ccccc2c1-c1ccc(F)cc1
active: [1] 1650 nM | [2] 4650 nM | [3] 11700 nM | [4] 3690 nM | [5] 2330 nM | [6] 10400 nM | [7] 1320 nM

NS(=O)(=O)OC[C@@H]1C[C@@H](n2ccc3c(N[C@H]4CCc5ccccc54)ncnc32)C[C@H]1O
not listed: [2] | [7] | Furin (Homo sapiens)
inactive: all other assays above

CO[C@@H]1[C@@H](O)[C@H](O)[C@@H](n2c3c(Cl)cccc3c3c4c(c5c6cccc(Cl)c6[nH]c5c32)C(=O)NC4=O)O[C@@H]1CO
active: [1] 4140 nM | [2] 5850 nM | [4] 6570 nM | [6] 2610 nM | [7] 2640 nM
inactive: [5]
